Screening data deposited in PubChem BioAssay by National Center for Advancing Translational Sciences (NCATS).
The list is not random: actives were taken first. Their share in the collection is about 21%.
CHX counter – counter-screen hit for Shiga toxin inhibitors, cycloheximide. cell reporter, cycloheximide protein synthesis inhibition counterscreen. max response, %. hit rate 12% among 300,000; in the data active means max response mostly above about 13%, no sharp cut-off; inactive means mostly below about 14%; further: read at 38.3 µM for the half of the compounds with a filed dose; 0% is about no effect
AMA1 RON2 block – AMA1-RON2 (P. falciparum) interaction inhibition. AlphaScreen AMA1-biotinylated RON2 peptide binding. Potency, µM (highest dose often 58.2 µM), inactives show at the highest dose activity change, negative = inhibition, actives largely listed as inhibitors. hit rate 0.2% among 360,000. AID 720542;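 further: potency means the concentration at half of the fitted maximal effect; 0% = vehicle wells and -100% = peptide control; nearly all actives have a fitted effect of over 45% in size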
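AMA1 (3D7) with his tag at 25 nM final met compounds first, then biotinylated RON2 peptide at 25 nM; detection used donor plus acceptor beads, 10 µg/mL apiece, read by AlphaScreen after 30 min at room temperature.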
HCV inhibitor – blocks hepatitis C virus; hit rate 3.4% among 340,000; Potency, µM (top dose mostly 41.8 µM), for inactives: at the top dose activity change, negative = inhibition, hits mostly inhibitors; Huh7.5.1 HCVcc-Cre infection, luciferase reporter, 44 h; further: potency means the concentration at half of the fitted maximal effect; on the % scale 0 is the no-effect control and ±100 the full control effect
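Luciferase read-out (15 sec integration) after a 15 min room-temperature substrate step quantifies HCVcc-Cre infection. Cells, 1,000 per well, had compound added 4 h post-plating, then virus at ~0.5 moi, and were cultured 44 h.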
Shiga toxin inh – blocks Shiga toxin action in Vero cells. Vero cells, Shiga toxin protein synthesis inhibition reporter. inhibition, % at 38.7 µM. hit rate 9.2% among 290,000; in the data active means inhibition mostly above about 28%, no sharp cut-off; inactive means mostly below about 43%; further: 0% is about no effect
Pf growth 96h – P. falciparum growth inhibition at 96 hours; P. falciparum luciferase reporter growth, 96 h; Potency, µM (series often up to 28.7 µM), without a hit: at the highest dose activity change, negative = inhibition, actives largely listed as inhibitors; hit rate 6.9% among 320,000; AID 504834; further: potency means the concentration at half of the fitted maximal effect; on the % scale 0 is the no-effect control and ±100 the full control effect
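P. falciparum expressing integrated firefly luciferase, in erythrocytes at 2% hematocrit, 0.05% parasitemia, incubated with compounds 96 h at 37 C, 5% CO2. Growth inhibition read as loss of luminescence; two-generation exposure targets delayed-death apicoplast inhibitors.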
Pf growth 48h – inhibits P. falciparum growth in the first generation, 48 h; P. falciparum luciferase growth in erythrocytes, 48 h; Potency, µM (titrated, usually from 28.7 µM), inactives show top-dose activity change, negative = inhibition, usual class: inhibitors; hit rate 5.9% among 310,000; further: potency means the concentration at half of the fitted maximal effect; on the % scale 0 is the no-effect control and ±100 the full control effect
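First compound was added to culture medium, then infected red cells at 0.1% parasitemia and 2% hematocrit (final). After incubation at 37 C under 5% CO2, luciferase detection reagent was dispensed and light output recorded.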
* hit, by the source's call; [ ] = another dose, or the depositor's remark. Unless noted, the call rests on the fitted dose curve; in most records, active means well fitted curve in the direction sought with a large enough effect; inconclusive means small, poorly fitted or top-dose-only effect, or another doubt; inactive means no such curve, though single readings can be large; an effect the other way counts as inactive or inconclusive.

What do the screens show for `N#C/C(=C/c1ccncc1)c1nc2ccccc2s1`?
CHX counter: 29.9*; AMA1 RON2 block: 18.8%; HCV inhibitor: -1.9%; Shiga toxin inh: 43.7*; Pf growth 96h: 31.2%; Pf growth 48h: 7.4%

What do the screens show for `Cc1ccc(NC(=O)c2cc(NC(=O)c3ccco3)ccc2N2CCOCC2)cc1Cl`?
CHX counter: -2.2; AMA1 RON2 block: -1.1%; HCV inhibitor: inconclusive; Shiga toxin inh: -9.1; Pf growth 96h: 4.4%

What do the screens show for `CC(C)Nc1nc(NC2CCCC2)nc(N2CCOCC2)n1`?
AMA1 RON2 block: 1.1%; HCV inhibitor: inconclusive; Pf growth 96h: 5.22µM*; Pf growth 48h: inconclusive

What do the screens show for `Cc1cc(/C([O-])=C(/C(=S)Nc2ccc(F)cc2)[n+]2ccccc2)c(C)n1Cc1ccccc1Cl`?
CHX counter: 9.5; AMA1 RON2 block: 15.8%; HCV inhibitor: inconclusive; Shiga toxin inh: -5.2; Pf growth 96h: 9.28µM*; Pf growth 48h: inconclusive

Results for O=C(Nc1ccccc1)c1ccc2nc(-c3ccco3)c(-c3ccco3)nc2c1 ?
CHX counter: 9.0; AMA1 RON2 block: -8.0%; HCV inhibitor: 8.91µM*; Shiga toxin inh: 10.5; Pf growth 48h: inconclusive

Results for Cn1c(=O)c(=O)n(C)c2cc(S(=O)(=O)N3CCCC3C(=O)NCc3cccnc3)ccc21 (stereo unspecified) ?
CHX counter: -0.9; AMA1 RON2 block: 18.8%; HCV inhibitor: 1.7%; Shiga toxin inh: -3.4; Pf growth 96h: 2.3%; Pf growth 48h: 6.9%

How did CCN1CCCC1CNC(=O)c1ccccc1Cl (stereo unspecified) do in these assays?
CHX counter: -4.7; AMA1 RON2 block: 33.4%; HCV inhibitor: 9.1%; Shiga toxin inh: 15.4; Pf growth 96h: -15.1%; Pf growth 48h: -12.1%

Results for CC(O)CNCCOc1ccccc1OCc1ccccc1 (stereo unspecified) ?
CHX counter: 0.7; AMA1 RON2 block: -16.4%; HCV inhibitor: -8.8%; Shiga toxin inh: -9.2; Pf growth 96h: 46.3%; Pf growth 48h: -16.4%

What do the screens show for `COc1cc(CN(C)C(C)C(=O)Nc2ccc([N+](=O)[O-])cc2Cl)ccc1OC(F)F` (stereo unspecified)?
CHX counter: -2.7; AMA1 RON2 block: 1.7%; HCV inhibitor: inconclusive; Shiga toxin inh: -5.3; Pf growth 96h: inconclusive; Pf growth 48h: 13.1µM*

How did CCCCC(c1nnnn1CC1CCCO1)N1CCN(c2cccc(C)c2C)CC1 (stereo unspecified) do in these assays?
CHX counter: 1.8; AMA1 RON2 block: -3.2%; HCV inhibitor: 7.8%; Shiga toxin inh: -4.3; Pf growth 48h: 13.1µM*

Results for COC(=O)Cc1c[nH]c2cccc(OCC(O)CN(Cc3ccccc3)C(C)C)c12 (stereo unspecified) ?
CHX counter: -2.7; AMA1 RON2 block: -7.3%; HCV inhibitor: inconclusive; Shiga toxin inh: -3.7; Pf growth 96h: inconclusive; Pf growth 48h: inconclusive

What do the screens show for `O=C(N[C@@H]1CC[C@@H](CCNC(=O)C2CCOCC2)O[C@@H]1CO)c1ccncc1`?
AMA1 RON2 block: -1.9%

What do the screens show for `COC(=O)c1ccccc1NS(=O)(=O)c1c(C)noc1C`?
CHX counter: -0.3; AMA1 RON2 block: -7.7%; HCV inhibitor: 12.0%; Shiga toxin inh: -3.7; Pf growth 96h: 12.6%; Pf growth 48h: 117.6%

How did CC(/C=N/Nc1ncc(C)c(=O)[nH]1)=C\c1ccccc1 do in these assays?
CHX counter: 13.3; AMA1 RON2 block: 29.2%; HCV inhibitor: -0.2%; Shiga toxin inh: 24.9; Pf growth 96h: 13.3%; Pf growth 48h: -10.3%

Results for CCCCCCOC(=O)c1ccccc1NC(=O)/C=C/C(=O)O ?
CHX counter: 51.3*; AMA1 RON2 block: 17.6%; HCV inhibitor: 4.4%; Shiga toxin inh: 116.9*; Pf growth 96h: -20.2%; Pf growth 48h: -7.4%

How did CNc1nc(Cl)nc(Nc2ccccc2)n1 do in these assays?
CHX counter: 40.3*; AMA1 RON2 block: -0.3%; HCV inhibitor: 19.3%; Shiga toxin inh: 45.2*; Pf growth 96h: inconclusive; Pf growth 48h: 0.0%

How did Cc1nc(C(F)(F)F)ccc1C(=O)N1CCC1(C)C(=O)NCc1ccc(Cl)cc1 (stereo unspecified) do in these assays?
AMA1 RON2 block: 26.7%

Results for N#C/C(=C\Nc1ccc(Cl)cc1)S(=O)(=O)c1ccccn1 ?
CHX counter: -1.6; AMA1 RON2 block: 8.4%; HCV inhibitor: -3.2%; Shiga toxin inh: 5.2; Pf growth 96h: inconclusive; Pf growth 48h: -1.7%

Results for CCOc1cc(OCC)cc(C(=O)N2CCC[C@@H]2C(=O)N2CCC[C@H]2C(=O)NCc2ccncc2)c1 ?
AMA1 RON2 block: -7.5%

What do the screens show for `NS(=O)(=O)c1cccc(NC(=O)/C=C/c2cccs2)c1`?
CHX counter: 30.0*; AMA1 RON2 block: 0.4%; HCV inhibitor: 2.2%; Shiga toxin inh: 48.3*; Pf growth 96h: 74.3%; Pf growth 48h: 57.5%

What do the screens show for `COc1ccc(-c2nc(NC(=O)c3[nH]c(C)c(C(C)=O)c3C)sc2C)cc1`?
CHX counter: 8.3; AMA1 RON2 block: -15.7%; HCV inhibitor: 1µM*; Shiga toxin inh: 68.2*; Pf growth 96h: inconclusive; Pf growth 48h: -26.9%

How did CN1CCN(C2Cc3ccccc3Sc3ccc(S)cc32)CC1 (stereo unspecified) do in these assays?
CHX counter: -4.1; Shiga toxin inh: -10.1

Results for COc1ccc(C(=S)N2CCN(c3ccccc3C)CC2)cc1 ?
CHX counter: -1.4; AMA1 RON2 block: -7.1%; HCV inhibitor: inconclusive; Shiga toxin inh: 14.0; Pf growth 96h: 8.28µM*; Pf growth 48h: inconclusive

How did Cc1ccc(S(=O)(=O)N(C)C)cc1NC(=S)NC(=O)C12CC3CC(CC(C3)C1)C2 do in these assays?
CHX counter: -3.2; AMA1 RON2 block: 18.1%; HCV inhibitor: 15.8µM*; Shiga toxin inh: -10.5; Pf growth 96h: inconclusive; Pf growth 48h: inconclusive

Results for CC(=O)NC(CC(=O)NNC(=O)c1cc2ccccc2cc1O)c1ccccc1 (stereo unspecified) ?
CHX counter: -3.0; AMA1 RON2 block: 88.2%; HCV inhibitor: -4.9%; Shiga toxin inh: -23.7; Pf growth 96h: -51.8%; Pf growth 48h: -2.1%

Results for O=C(Nc1ccc2ncccc2c1)c1ccccc1Br ?
CHX counter: 37.7*; AMA1 RON2 block: -9.0%; HCV inhibitor: -19.7%; Shiga toxin inh: 41.4*; Pf growth 96h: 26.7%; Pf growth 48h: 198.8%

Results for CSCc1ccc(C(=O)NC(C)c2cnn(-c3ccccn3)c2C)o1 (stereo unspecified) ?
CHX counter: 23.7*; AMA1 RON2 block: 1.5%; HCV inhibitor: inconclusive; Shiga toxin inh: 48.2*; Pf growth 96h: inconclusive; Pf growth 48h: -16.5%

Results for C/C(=N\NC(=O)C(c1ccccc1)c1ccccc1)c1ccccn1 ?
CHX counter: -3.1; AMA1 RON2 block: 71.7%; HCV inhibitor: 11.2µM*; Shiga toxin inh: -0.7; Pf growth 96h: 2.33µM*; Pf growth 48h: 2.33µM*
